Hits are enriched below; roughly 11% of the tested compounds scored in any of these assays.
ALDH1A1 inh: inhibitors of human aldehyde dehydrogenase 1A1; P00352; Purified ALDH1A1, NADH fluorescence, propionaldehyde substrate; Potency, µM (doses to about 75.3 µM), without a hit: at the top dose activity, negative = inhibition, usual class: inhibitors; actives 7.3% (n = 220,000);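 also: potency is read from the fitted curve at half-maximal effect; plate controls were no enzyme wells and a reference inhibitor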
HTT ATP protect: cytoprotection in Huntington HTT-Q103 PC12 cell model. PC12 HTT-Q103 induced, cytoprotection, ATP luminescence, 40 h. Potency, µM (series often up to 56.4 µM), for inactives: cytoprotection (ATP increase), actives largely listed as activators. actives 0.14% (n = 230,000). AID 1471; active = well fitted curve in the direction sought with a large enough effect; inconclusive = small, poorly fitted or top-dose-only effect, or another doubt; inactive = no such curve, though single readings can be large; an effect the other way counts as inactive or inconclusive; also: potency is read from the fitted curve at half-maximal effect; % of control where 0% means no effect; nearly all actives have a fitted effect of over 45% in size
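Rat PC12, Q103 Htt exon1-GFP fusion, ecdysone promoter; tebufenozide inducer 100 nM final; compound titration; qHTS, 1500 cells/well; ATPlite luminescent read.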
RGS12 GoLoco inh: RGS12 GoLoco-Gai1 interaction inhibition. Gai1:RGS12 GoLoco peptide FP, rhodamine, 10 min. Potency, µM (titrated, usually from 61.6 µM), inactives show at the highest dose activity, negative = inhibition, usual class: inhibitors. P63096. actives 0.44% (n = 230,000); active = well fitted inhibition curve with a large enough effect, not every such curve was filed as active; inactive = no such curve, though single readings can be large or run the other way; also: potency is read from the fitted curve at half-maximal effect; % is scaled to controls: 0 for no effect and ±100 for the full control effect; nearly all actives have a fitted effect of over 30% in size
Target sequence (P63096 whole entry, looked up): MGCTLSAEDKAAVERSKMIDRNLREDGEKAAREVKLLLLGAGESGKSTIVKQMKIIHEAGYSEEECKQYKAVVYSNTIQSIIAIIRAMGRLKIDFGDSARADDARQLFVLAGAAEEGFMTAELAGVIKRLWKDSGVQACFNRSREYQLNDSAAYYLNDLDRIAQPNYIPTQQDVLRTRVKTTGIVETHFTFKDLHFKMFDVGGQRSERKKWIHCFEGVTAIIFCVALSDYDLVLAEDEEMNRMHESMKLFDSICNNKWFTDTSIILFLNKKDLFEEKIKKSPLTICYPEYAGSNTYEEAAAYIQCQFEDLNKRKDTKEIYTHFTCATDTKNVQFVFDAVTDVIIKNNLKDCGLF
HTT aggregate: inhibitors of mutant huntingtin aggregate formation in PC12 cells. PC12 HttQ103-GFP aggregates, Acumen cytometry, 40 h. Potency, µM (top dose mostly 46.1 µM), inactives show at the highest dose activity change, negative = inhibition, hits mostly inhibitors. actives 1.1% (n = 220,000). AID 1688; active = well fitted curve in the direction sought with a large enough effect; inconclusive = small, poorly fitted or top-dose-only effect, or another doubt; inactive = no such curve, though single readings can be large; an effect the other way counts as inactive or inconclusive; also: potency is read from the fitted curve at half-maximal effect; % is scaled to controls: 0 for no effect and ±100 for the full control effect; nearly all actives have a fitted effect of over 60% in size
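Aggregates are detected as GFP objects 1–25 µm with signal 6 STDEV over background in lysates of induced PC12 cells. These carry Huntingtin exon 1 with 103 glutamines fused to GFP under an ecdysone promoter; compounds titrated.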
HPGD block: HPGD (human) dehydrogenase inhibition. actives 4.3% (n = 150,000). purified HPGD, NADH fluorescence kinetic, PGE2 substrate. P15428. Potency, µM, for the others: top-dose activity change, negative = inhibition, actives largely listed as inhibitors; also: potency is read from the fitted curve at half-maximal effect; % is scaled to controls: 0 for no effect and ±100 for the full control effect
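NADH formation kinetics: reaction with 30 uM PGE2 and 1 mM NAD+ (final), 20 nM enzyme, Tris-HCl pH 8 with Tween 20, after 15 min compound preincubation at room temperature. Fluorescence change, last versus first of five reads.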
PNC inhibitor: perinucleolar compartment assembly inhibition; AID 2417; actives 3.1% (n = 140,000); PC3M PTB-GFP, PNC prevalence imaging, 16 h; active compounds read low; activity change (PNC), negative = inhibition, % at 10 µM;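 active = readout at or below -70, meaning at least 70% loss of cells showing the perinucleolar compartment, a nuclear body marking cancer cells; inconclusive = readout between -30 and a set limit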;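 also: plate controls were DMSO wells for no effect and camptothecin positive control wells for full effect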
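Read-out is percentage of cells bearing a perinucleolar compartment, from automated 20x imaging of fixed, Hoechst-stained PC3M PTB-GFP cells. Cells were seeded 4 h, then exposed 16 h to compound (23 nl of library stock) in duplicate plates.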
Starred values were filed as active, the others as inactive; ! = not confirmed by another sample; [ ] = dose if it differs, or a comment. Unless noted, calls follow the shape of the dose curve; as a rule, active = well fitted inhibition curve with a large enough effect (not every such curve was filed as active); inconclusive = small, poorly fitted or top-dose-only effect, or another doubt; inactive = no such curve, though single readings can be large or run the other way.

Cc1ccc(OCC(=O)NNC(=O)C(C)Sc2ncnc3sc(C)c(C)c23)cc1 (stereo not given) was read as ALDH1A1 inh inconclusive, HTT ATP protect 11%[10 µM], RGS12 GoLoco inh -26%, HTT aggregate -3%, HPGD block 32µM* and PNC inhibitor inconclusive.
CC1CCCN(CCCNC(=O)CCn2nc(-c3ccccc3)ccc2=O)C1 (stereo not given) was read as ALDH1A1 inh 22µM*, HTT ATP protect -5%, RGS12 GoLoco inh 8%, HTT aggregate inconclusive, HPGD block -14% and PNC inhibitor 6.
For CCc1nc2c(sc3nc4c(cc32)COC(C)(C)C4)c(=O)n1Cc1ccccc1 the results were ALDH1A1 inh 0.71µM*, HTT ATP protect -2%, RGS12 GoLoco inh -21%, HTT aggregate -9%, HPGD block inconclusive and PNC inhibitor 36.
`CCc1c(C)nc(N)c(C#N)c1-c1ccccc1` gave ALDH1A1 inh -8%, HTT ATP protect 23%[10 µM], RGS12 GoLoco inh 7% and HTT aggregate 3%[9.22 µM].
Screening c1ccc(OCCOCCN2CCN(C(c3ccccc3)c3ccccc3)CC2)cc1 returned ALDH1A1 inh inconclusive, HTT ATP protect 15%[10 µM], RGS12 GoLoco inh -10%, HTT aggregate 4%, HPGD block -12% and PNC inhibitor 45.
Screening CCS(=O)(=O)CCSc1nc2ccccc2o1 returned ALDH1A1 inh 4%, HTT ATP protect -3%, RGS12 GoLoco inh 14%, HTT aggregate 0%, HPGD block -7% and PNC inhibitor -18.
COC(=O)CSc1nnnn1-c1cccc2ccccc12 was read as ALDH1A1 inh inconclusive, HTT ATP protect -3%[10 µM], RGS12 GoLoco inh -3%, HTT aggregate -12%, HPGD block -26% and PNC inhibitor -10.
`CC(C)Cc1nnc(NS(=O)(=O)c2ccc(Cl)cc2)s1` gave ALDH1A1 inh inconclusive, HTT ATP protect -4%[10 µM], RGS12 GoLoco inh 6%, HTT aggregate 6%, HPGD block -6% and PNC inhibitor -9.
Screening COc1cc2c(cc1OC)C(c1ccccc1O)N(C1CC(=O)N(c3ccccc3)C1=O)CC2 (stereo not given) returned ALDH1A1 inh 13µM*, HTT ATP protect -3%, RGS12 GoLoco inh -13%, HTT aggregate -8%, HPGD block -13% and PNC inhibitor inconclusive.
For CN(C)/C=C/C(=O)c1cnc(-c2ccccn2)s1 the results were ALDH1A1 inh inconclusive, HTT ATP protect -10%[10 µM], RGS12 GoLoco inh 14% and HTT aggregate 10%.
O=C(CCc1ccccc1)NNC(=O)c1cccc(F)c1 was read as ALDH1A1 inh 6%, HTT ATP protect inconclusive, RGS12 GoLoco inh 18% and HTT aggregate 0%.
Screening O=C(Nc1ccccc1)N1CCCC2(CCN(C(=O)c3cnccn3)CC2)C1 returned ALDH1A1 inh 9%, HTT ATP protect -7%, RGS12 GoLoco inh -5% and HPGD block -5%.
For O=C(N/N=C/c1c(F)cccc1Cl)c1ccc(Cn2cc(Br)cn2)o1 the results were ALDH1A1 inh -5%, RGS12 GoLoco inh 6%, HTT aggregate -8%, HPGD block -19% and PNC inhibitor -114*.
`CO[C@@H]1/C=C\CC(=O)N2CCC[C@@H]2C(=O)OC[C@H](C)C(=O)OC[C@H]1C` gave ALDH1A1 inh 10%[13.5 µM] and HTT ATP protect -19%[10 µM].
Screening COC(=O)CC1=NN(c2ccc(OC)cc2)C(=O)/C1=C\c1ccc(Cl)cc1 returned ALDH1A1 inh -11%, HTT ATP protect -8%[10 µM], RGS12 GoLoco inh 2%, HTT aggregate -19%, HPGD block 25µM* and PNC inhibitor inconclusive.
For Cc1ccc(N2C(=O)C(CC(=O)Nc3cccc(F)c3)N(C3CC3)C2=O)cc1 (stereo not given) the results were ALDH1A1 inh 20µM*, HTT ATP protect -13%, RGS12 GoLoco inh -5% and HTT aggregate -1%.
For CCC(CC)C(=O)Nc1cccc(C(=O)Nc2nccs2)c1 the results were ALDH1A1 inh 0%, HTT ATP protect 4%, RGS12 GoLoco inh 0%, HTT aggregate -18%, HPGD block -12% and PNC inhibitor -4.
`CS(=O)(=O)Nc1cccc(-c2nc(NCCN3CCOCC3)c3ccccc3n2)c1` gave ALDH1A1 inh -1%, HTT ATP protect -8%, RGS12 GoLoco inh -1% and HPGD block -7%.
O=C(NCC(c1cccnc1)N1CCOCC1)Nc1ccccc1 (stereo not given) was read as ALDH1A1 inh 9%, HTT ATP protect -7%, RGS12 GoLoco inh 2%, HTT aggregate -10%, HPGD block -13% and PNC inhibitor inconclusive.
